Measured values: the antibiotic and cytotoxicity screens of Wong et al. (2023)
In all, about 39,000 compounds went through this assay and about 3,300 (8.5%) were called active. The list comes from a sample in which actives are over-represented; it also holds similar structures and randomly drawn compounds.

The compounds below were run on HepG2 (assay: cytotoxicity call (relative viability < 0.9)). Settings: 10 µM.

SMILES | cytotoxicity call
C[C@@H]1CN([C@H](C)CO)C(=O)c2cc(NC(=O)CCCN(C)C)ccc2O[C@@H](C)CCCCO[C@H]1CN(C)Cc1ccc(C(F)(F)F)cc1 | inactive
C=CC[C@@H](CC(=O)NCCO)C(=O)NC[C@H](OC(=O)[C@H](CC=C)CC(=O)OC(C)(C)C)c1ccccc1 | inactive
Cc1noc(C)c1NC(=O)Nc1ccc2c(c1)C(=O)N([C@@H](C)CO)C[C@H](C)[C@H](CN(C)Cc1ccncc1)OCCCC[C@H](C)O2 | inactive
COc1ccc([Si](C)(C)[C@@H]2[C@@H](CC(=O)N(CCO)Cc3ccccc3)O[C@]3(C(=O)N(Cc4cccc(N5CCCCC5=O)c4)c4ccccc43)[C@H]2C)cc1 | inactive
C[C@@H]1CN([C@@H](C)CO)C(=O)c2cc(NC(=O)Cn3cnnn3)ccc2O[C@@H]1CN(C)Cc1ccc(Oc2ccccc2)cc1 | inactive
Cc1noc(C)c1NC(=O)Nc1ccc2c(c1)C(=O)N([C@H](C)CO)C[C@H](C)[C@H](CN(C)CC1CCCCC1)OCCCC[C@@H](C)O2 | inactive
Cc1ccc(S(=O)(=O)Nc2cccc3c2O[C@H](CN(C)Cc2ccc(Oc4ccccc4)cc2)[C@@H](C)CN([C@H](C)CO)C3=O)cc1 | inactive
C[C@H](CO)N1C[C@H](C)[C@H](CN(C)Cc2ccc(C(F)(F)F)cc2)OCCCC[C@H](C)Oc2ccc(NC(=O)Nc3ccc(C(F)(F)F)cc3)cc2C1=O | active
C[C@@H]1CN([C@H](C)CO)C(=O)c2cccc(NC(=O)Nc3ccc(C(F)(F)F)cc3)c2O[C@H]1CN(C)C(=O)Nc1cccc2ccccc12 | active
Cc1noc(C)c1S(=O)(=O)Nc1ccc2c(c1)C(=O)N([C@H](C)CO)C[C@H](C)[C@H](CN(C)S(C)(=O)=O)OCCCC[C@@H](C)O2 | inactive
Cc1cc(OCc2nnc(SC3CCCC3)n2-c2cccnc2)ccc1-c1ccc(S(C)(=O)=O)cc1 | active
COc1ccc(NC(=O)N(C)C[C@H]2Oc3ccc(NS(=O)(=O)c4cn(C)cn4)cc3CC(=O)N([C@H](C)CO)C[C@@H]2C)cc1 | inactive
C[C@@H]1CN([C@@H](C)CO)C(=O)c2cc(C#Cc3ccncc3)cnc2O[C@@H]1CN(C)S(=O)(=O)c1ccccc1F | inactive
C[C@H](CO)N1C[C@H](C)[C@H](CN(C)C(=O)c2ccccc2)Oc2cc(C#C[C@@H](C)O)ccc2S1(=O)=O | inactive
Cc1ccc(S(=O)(=O)Nc2ccc3c(c2)C(=O)N([C@@H](C)CO)C[C@H](C)[C@H](CN(C)Cc2ccncc2)OCCCC[C@H](C)O3)cc1 | inactive
COc1ccccc1C#Cc1ccc2c(c1)O[C@@H](CN(C)Cc1cccnc1)[C@H](C)CN([C@H](C)CO)S2(=O)=O | active
COc1ccc(S(=O)(=O)Nc2ccc3c(c2)C(=O)N([C@@H](C)CO)C[C@@H](C)[C@H](CN(C)C(=O)Nc2c(C)noc2C)OCCCC[C@@H](C)O3)cc1 | inactive
C/C=C/c1ccc([C@@H]2[C@H](CO)N(S(=O)(=O)CC)C23CN(C(=O)CN(C)C)C3)cc1 | inactive
COC1=CC(=O)C(O)=CC1=CC=Cc1ccccc1 | active
C[C@H](CO)N1C[C@H](C)[C@@H](CN(C)Cc2ccc(C(F)(F)F)cc2)OCCCC[C@H](C)Oc2ccc(NC(=O)Nc3ccc4c(c3)OCO4)cc2C1=O | inactive

SMILES | cytotoxicity call
C[C@@H]1CN([C@H](C)CO)C(=O)c2cccc(NC(=O)Nc3ccccc3)c2O[C@@H]1CN(C)CC1CCCCC1 | inactive
CC(=O)NCCCC[C@@H]1NC(=O)[C@@H]2C[C@H](C(=O)NCCCCCNC(=O)CS)[C@H](c3cccc(OCCO)c3)N2C1=O | inactive
COc1cc2nc(N3CCCN(Cc4ccccc4)CC3)nc(NC3CCN(Cc4ccccc4)CC3)c2cc1OC | active
C[C@@H]1CN([C@H](C)CO)C(=O)c2cc(NC(=O)Nc3ccc(C(F)(F)F)cc3)ccc2O[C@@H]1CN(C)Cc1ccc(Cl)c(Cl)c1 | active
C[C@@H]1CN([C@H](C)CO)C(=O)c2cc(NC(=O)Cc3ccccc3)ccc2O[C@@H](C)CCCCO[C@H]1CN(C)C(=O)Nc1ccc(F)cc1 | inactive
COc1ccc(NC(=O)N(C)C[C@H]2Oc3cc(C#CCN(C)C)ccc3S(=O)(=O)N([C@@H](C)CO)C[C@@H]2C)cc1 | inactive
C[C@H]1CCCCO[C@@H](CN(C)Cc2ccc3c(c2)OCO3)[C@@H](C)CN([C@@H](C)CO)C(=O)c2cc(NC(=O)Nc3cccc4ccccc34)ccc2O1 | inactive
Cc1ccc(S(=O)(=O)N(C)C[C@@H]2Oc3cc(C#Cc4ccccc4)ccc3S(=O)(=O)N([C@H](C)CO)C[C@@H]2C)cc1 | inactive
COc1ccc(S(=O)(=O)N(C)C[C@@H]2Oc3ccc(NS(=O)(=O)c4ccccc4)cc3C(=O)N([C@@H](C)CO)C[C@@H]2C)cc1 | inactive
C[C@@H]1CN([C@@H](C)CO)C(=O)Cc2cc(NC(=O)Nc3ccc(C(F)(F)F)cc3)ccc2O[C@@H]1CN(C)Cc1ccncc1 | active
Nc1ncnc2c1ncn2[C@@H]1O[C@H](CSCC[C@H](N)C(=O)O)[C@@H](O)[C@H]1O | inactive
CC12C=CC(=O)C=C1CCC1C2C(=O)CC2(C)C1CCC2(O)C(=O)CO (stereo not given) | inactive
C[C@@H]1CN([C@H](C)CO)C(=O)Cc2cc(NS(=O)(=O)c3cn(C)cn3)ccc2O[C@@H]1CN(C)CC1CCCCC1 | inactive
C[C@@H]1CN([C@H](C)CO)C(=O)Cc2cc(NC(=O)Nc3ccc4c(c3)OCO4)ccc2O[C@H]1CN(C)Cc1ccc(C(=O)Nc2ccccc2N)cc1 | inactive
Cc1ccc(S(=O)(=O)Nc2ccc3c(c2)CC(=O)N([C@H](C)CO)C[C@H](C)[C@H](CN(C)Cc2ccc(-c4ccccc4)cc2)O3)cc1 | active
CN1C(=O)c2cc(NC(=O)c3cscn3)ccc2OC[C@@H]2O[C@H](CC(=O)N3CCOCC3)CC[C@H]21 | inactive
C[C@@H]1CCCCO[C@@H](CN(C)C)[C@H](C)CN([C@H](C)CO)C(=O)c2cc(NC(=O)Nc3cccc4ccccc34)ccc2O1 | inactive
C[C@H]1CCCCO[C@H](CN(C)CC2CC2)[C@@H](C)CN([C@@H](C)CO)C(=O)c2cc(NC(=O)Nc3ccccc3)ccc2O1 | inactive
CC(C)(C)C(=O)OCOP(=O)(OCOC(=O)C(C)(C)C)C(C)(Oc1ccc(O)cc1)P(=O)(OCOC(=O)C(C)(C)C)OCOC(=O)C(C)(C)C | active
CO[C@H]1CN(C)C(=O)c2cc(NC(=O)Nc3cccc(Cl)c3)ccc2OC[C@H](C)N(C(=O)Nc2c(C)noc2C)C[C@@H]1C | inactive
